# From PubChem BioAssay (NCI)
# This is part of a sample that, as a whole, favours compounds with a hit. Of some 83,000 tested, about 20% had one in any assay.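 Plates (96-well) were seeded with cells, treated with compound at one concentration, and incubated for 48 hours before percent growth was determined.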 Unmarked numbers belong to inactive results. Activity calls are given as the source filed them. Rule for the calls: active = growth percent below 10; inactive = the rest.
# Tested on: SNB-19 CNS
# Experiment: NCI-60 one-dose screen, 48 h (100 = growth as untreated, 0 = no growth, -100 = all killed)
# Conditions: 10 µM unless noted
row,SMILES,growth
1,CCCCC(=O)Nc1nc2ccc(SCCC)cc2s1,64.4%
2,CC(C)(C)C(=O)/C=c1/[nH]c(=O)/c(=C/c2ccccc2O)s1,66.5%
3,CC[C@@]1(O)C(=O)OCc2c1cc1n(c2=O)Cc2c-1nc1ccccc1c2/C=N/OC(C)(C)C,5.74% (active)
4,COc1ccc(OC)c(NCC(=O)n2nc(/C=C\c3ccc(O)c(OC)c3)cc2/C=C\c2ccc(O)c(OC)c2)c1,16.7%
5,O=C1OC(=O)C2C3CC(c4ccccc43)C12 (stereo not drawn),107%
6,COc1ccc2c(c1)OC(N)=C(C#N)C2c1ccc(F)cc1 (stereo not drawn),30.1%
7,S=C=NP1(N=C=S)=NP(N=C=S)(N=C=S)=NP(N=C=S)(N=C=S)=NP(N=C=S)(N=C=S)=N1 (stereo not drawn),109%
8,COc1cc(-c2nc(N)n(CC(=O)Nc3ccc(/C(C)=N\O)cc3)n2)cc(OC)c1OC,99.9%
9,COc1cc2ncnc(Oc3ccc(NC(=O)Nc4ccc(CN5CCOCC5)c(C(F)(F)F)c4)c4ccccc34)c2cc1OC,55.2%
10,COc1ccc(-c2c(C#N)cnc(N)c2-c2nc3cc(C)c(C)cc3[nH]2)cc1,67.6%
11,c1ccc(CNCCN(CCNCc2ccccn2)Cc2ccc3ccccc3c2)nc1,18.3%
12,C=C1C(=O)O[C@H]2[C@H]1CC/C(C(=O)Nc1ccc(OC)c(C(N)=O)c1O)=C\CC[C@@]1(C)O[C@@H]21,90.4%
13,Cc1ccc2oc(=O)cc(C3C(C#N)=C(N)Oc4c3ccc3ccccc43)c2c1 (stereo not drawn),84.9%
